Here are results for ten compounds from PubChem BioAssay (Tox21).

For test [1], the target named is Thyrotropin receptor (Homo sapiens) (UniProt P16473). Kind of test: qHTS assay to identify small molecule agonists of the thyroid stimulating hormone receptor (TSHR) signaling pathway (AID 1224843; calls by dose curve; further: nearly all actives have a fitted effect of over 45% in size). A digest of the protocol: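 A cell-based cAMP HTRF format was run in TSHR-transfected HEK293 cells, 800 per well. Treatment: 30 min, room temperature. Detection: 1 h with labelled cAMP and anti-cAMP cryptate. Concentration-response over 15 points, three replicates.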
Thyrotropin receptor (Homo sapiens), sequence (P16473 whole entry, looked up): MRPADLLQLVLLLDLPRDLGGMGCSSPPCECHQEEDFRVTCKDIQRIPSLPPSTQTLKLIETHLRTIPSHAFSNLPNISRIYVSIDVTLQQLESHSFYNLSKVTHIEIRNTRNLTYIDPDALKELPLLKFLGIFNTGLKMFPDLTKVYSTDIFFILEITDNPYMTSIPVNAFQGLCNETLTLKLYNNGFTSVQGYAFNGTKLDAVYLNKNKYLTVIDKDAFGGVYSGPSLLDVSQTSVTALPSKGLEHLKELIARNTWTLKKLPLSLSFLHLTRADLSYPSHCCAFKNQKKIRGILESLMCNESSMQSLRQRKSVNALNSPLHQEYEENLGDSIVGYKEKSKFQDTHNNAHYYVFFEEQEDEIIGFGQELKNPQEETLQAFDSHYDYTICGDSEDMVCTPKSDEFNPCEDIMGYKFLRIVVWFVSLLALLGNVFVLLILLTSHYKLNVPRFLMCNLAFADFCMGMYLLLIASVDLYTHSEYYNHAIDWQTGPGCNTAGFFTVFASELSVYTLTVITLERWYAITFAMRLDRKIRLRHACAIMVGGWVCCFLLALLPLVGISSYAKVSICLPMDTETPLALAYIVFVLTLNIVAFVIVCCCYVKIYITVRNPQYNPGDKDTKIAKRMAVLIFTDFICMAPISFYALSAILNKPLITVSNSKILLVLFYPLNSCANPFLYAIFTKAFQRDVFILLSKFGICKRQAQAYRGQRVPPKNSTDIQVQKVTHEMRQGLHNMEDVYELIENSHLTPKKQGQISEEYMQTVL
For orientation: In qHTS, concentration-response curves come from the screen itself.

A short description of test [2]: qHTS assay to identify small molecule agonists of the hypoxia (HIF-1) signaling pathway - cell viability counter screen (AID 1224844; calls by dose curve; further: nearly all actives have a fitted effect of over 50% in size). A digest of the protocol: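 CellTiter-Glo luminescence read-out, 30 min RT, taken in the same wells as the beta-lactamase HRE reporter assay; HRE-bla ME-180 cells, 0.5% dialyzed FBS, 17 hr compound treatment at 37C, 5% CO2.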
The nature of test [3]: qHTS assay to identify small molecule agonists of H2AX (AID 1224845; active means well fitted activation curve with a large enough effect in the signal ratio in the repeat runs, not every such curve was filed as active; the % refers to the signal ratio). A digest of the protocol: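 Phospho-H2AX Ser139 measured by HTRF (ex 320 nm; em 665 and 620 nm) after 24 hr antibody incubation. Compounds, 15 concentrations, 0.76% DMSO, were applied to CHO-K1 cells for 3hr at 37C before lysis.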
A short description of test [4]: qHTS assay to identify small molecule agonists of the hypoxia (HIF-1) signaling pathway (AID 1224846; active means well fitted activation curve with a large enough effect in the signal ratio in the repeat runs, not every such curve was filed as active; the % refers to the signal ratio). The essentials: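 Beta-lactamase FRET read-out (CCF4-AM substrate) from ME-180 cells carrying an HRE-driven bla reporter, after 17 hrs compound exposure at 37C/5% CO2. Cells were seeded at 2,000 per well in 0.5% dialyzed FBS medium and preincubated 5 hrs.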
Test [5] is described as follows: qHTS assay to identify small molecule agonists of H2AX - cell viability counter screen (AID 1224847; calls by dose curve; further: top concentration of the series differs between compounds; nearly all actives have a fitted effect of over 30% in size). The essentials:
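Read-out: CellTiter-Glo luminescence, 30 min RT. Cells: wild-type CHO-K1, 1000/well, 10% FBS, plated overnight at 37C. Treatment: 15 concentrations, 3 hr, 37C, 0.76% DMSO.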

Test [6] can be described thus: qHTS RealTime-Glo MT Cell Viability Assay in HepG2 cells - 24 hour (AID 1224867). Further: nearly all actives have a fitted effect of over 50% in size. A digest of the protocol: (§1)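 Cell number in HepG2 cultures estimated from NanoLuc luminescence generated by metabolic reduction of a prosubstrate by living cells. The homogeneous, nonlytic format allowed repeated reads at 0, 8, 16, 24, 32 and 40 h of compound exposure.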
The nature of test [7]: qHTS RealTime-Glo MT Cell Viability Assay in HEK293 cells - 32 hour (AID 1224868). Further: nearly all actives have a fitted effect of over 50% in size. Further: potency means the concentration at half of the fitted maximal effect. A digest of the protocol:
(§2)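 Homogeneous bioluminescent viability format in HEK293 cells (600 cells/well). Following 5 h at 37 C/5% CO2, 23 nL compound was pintooled; the signal was measured repeatedly during 40 h incubation.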

A short description of test [8]: A CellTox Green Cytotoxicity Assay to monitor cytotoxicity in HEK293 cells - 0 hour (AID 1224869). Further: nearly all actives have a fitted effect of over 50% in size. The essentials:
(§3)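 Read-out: fluorescence of a cell-impermeant cyanine dye staining DNA of dead cells, proportional to cytotoxicity. HEK293, 600 cells/well with reagent, compound (23 nL DMSO) added after 5 h; reads at 0, 8, 16, 24, 32, 40 h.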

Test [9] is described as follows: qHTS RealTime-Glo MT Cell Viability Assay in HepG2 cells - 40 hour (AID 1224870). Further: nearly all actives have a fitted effect of over 50% in size. A digest of the protocol: (§4)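 Real-time viability: cells seeded at 600 per well together with NanoLuc and cell-permeant prosubstrate, compounds added after 5 h incubation. Luminescence tracked at 0, 8, 16, 24, 32 and 40 h of exposure.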
A short description of test [10]: A CellTox Green Cytotoxicity Assay to monitor cytotoxicity in HEK293 cells - 40 hour (AID 1224871). Further: nearly all actives have a fitted effect of over 45% in size. The essentials: as §3
The nature of test [11]: qHTS RealTime-Glo MT Cell Viability Assay in HEK293 cells - 16 hour (AID 1224872). Further: nearly all actives have a fitted effect of over 50% in size. Further: potency means the concentration at half of the fitted maximal effect. The essentials: as §2
Test [12] in a line: qHTS RealTime-Glo MT Cell Viability Assay in HepG2 cells - 8 hour (AID 1224873). Further: nearly all actives have a fitted effect of over 55% in size. A digest of the protocol: as §4
Test [13] can be described thus: A CellTox Green Cytotoxicity Assay to monitor cytotoxicity in HEK293 cells - 24 hour (AID 1224875). Further: nearly all actives have a fitted effect of over 45% in size. The essentials: as §3
Test [14] in a line: A CellTox Green Cytotoxicity Assay to monitor cytotoxicity in HepG2 cells - 16 hour (AID 1224876). Further: nearly all actives have a fitted effect of over 45% in size. A digest of the protocol:
(§5)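 HepG2, 600 cells/well premixed w/ CellTox Green; 5 h settle, 37 C/5% CO2; pintool cpd add (DMSO); 37 C, 40 h; fluorescence read at 0, 8, 16, 24, 32, 40 h.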

A short description of test [15]: qHTS RealTime-Glo MT Cell Viability Assay in HepG2 cells - 32 hour (AID 1224877). Further: nearly all actives have a fitted effect of over 55% in size. The essentials:
as §1

A short description of test [16]: A CellTox Green Cytotoxicity Assay to monitor cytotoxicity in HepG2 cells - 24 hour (AID 1224878). Further: nearly all actives have a fitted effect of over 45% in size. The essentials: as §5
Test [17] in a line: A CellTox Green Cytotoxicity Assay to monitor cytotoxicity in HepG2 cells - 40 hour (AID 1224879). Further: nearly all actives have a fitted effect of over 40% in size. Further: potency means the concentration at half of the fitted maximal effect. A digest of the protocol:
as §5

Test [18] is described as follows: qHTS RealTime-Glo MT Cell Viability Assay in HEK293 cells - 0 hour (AID 1224880). The essentials: (§6)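 Luminescence readout at each listed time point; HEK293, 600 cells/well, RealTime-Glo MT reagent added with cells; compounds pinned (23 nL in DMSO) after 5 h at 37 C; continuous culture at 37 C.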
A short description of test [19]: qHTS RealTime-Glo MT Cell Viability Assay in HEK293 cells - 40 hour (AID 1224874). Further: nearly all actives have a fitted effect of over 50% in size. Further: potency means the concentration at half of the fitted maximal effect. Conditions: RealTime-Glo luminescence; max response: stronger effect = lower value. The essentials:
as §6

Test [20] in a line: qHTS assay to identify small molecule agonists of the estrogen related receptor (ERR) signaling pathway from Tox21 library (AID 1224849; calls by dose curve; further: nearly all actives have a fitted effect of over 15% in size). Conditions: ERR reporter cell line, ONE-Glo luciferase, 18 h. The essentials: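 Luminescence readout (ONE-Glo, 30 min RT) after 18 h compound exposure at 37 C of NTP-supplied ERR reporter cells; cells were plated 6 h before compound addition by pin tool.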

Several values for one entry are separate records, joined by “and”; a condition that tells them apart may be missing. Equal values may be shown once. Records with an inconclusive call do not appear. Some compounds were tested as several samples or in several runs, with calls that do not always agree. Activity calls are given as the source filed them. Unless noted, the call rests on the fitted dose curve; in most records, active means well fitted curve in the direction sought with a large enough effect in the repeat runs; inconclusive means weak or mixed curves; inactive means no such curve, though single readings can be large; an effect the other way counts as inactive or inconclusive.
On the % scale 0 is the no-effect control and ±100 the full control effect.

Regarding `CCCCC(CC)C(=O)O` (centres undefined), the Potency result in test [1], in test [2], in test [3], in test [5], in test [6] and in test [7] was “inactive” throughout. Further, the Potency result in [8], in test [9], in test [10], in [11], in test [12] and in [13] was “inactive” in each case. Besides, the Potency result in test [14], in test [15], in test [16], in test [17] and in [18] was “inactive” throughout. Also, the compound was classed as inactive in test [4].
On to `CNNCc1ccc(C(=O)NC(C)C)cc1`, for which the Potency entry in test [1], in [2], in [3], in test [5], in test [6] and in [7] was “inactive” throughout. The Potency result in [8], in test [9], in [11], in [12], in test [13] and in test [14] was “inactive” each time. Moreover, the Potency result in [15], in [16] and in [18] was “inactive” each time. For the same compound, in test [4], the compound was classed as inactive. For the same compound, in test [19], the max response was 2.93% (inactive) and 2.31% (inactive) and 7.98% (inactive). Moreover, the Potency in test [17] is 24.5 µM (active) and 15.5 µM (active) and 23.9 µM (active).
Consider `CS(=O)(=O)OCCCCOS(C)(=O)=O`, for which the Potency result in [1], in test [2], in test [3], in test [5], in [6] and in test [7] was “inactive” in each case. Besides, the Potency entry in test [8], in test [9], in [11], in [12], in test [13] and in test [14] was “inactive” throughout. The Potency result in test [16], in [17] and in test [18] was “inactive” throughout. Further, the compound was called inactive in test [4]. The activity change, positive = activation in [20] (at 42.5 µM (top of the series)) is -0.0445% (inactive); in test [20] (at 92.4 µM (top of the series)) it was -6.97% (inactive) and 6.13% (inactive). Besides, the max response in [19] was 2.47% (inactive) and 13.2% (inactive) and 7.82% (inactive).
Turning to `Cc1ncc([N+](=O)[O-])n1C`, the Potency result in test [1], in [2], in test [3], in test [5], in test [6] and in test [7] was “inactive” in each case. Further, the Potency result in [8], in test [9], in test [10], in [11], in test [12] and in test [13] was “inactive” throughout. Also, the Potency entry in [14], in test [16], in [17] and in [18] was “inactive” throughout. In addition, the compound was classed as inactive in test [4]. In addition, the activity change, positive = activation in test [20] (at 42.5 µM (top of the series)) was 5.13% (inactive); in test [20] (at 92.4 µM (top of the series)), 5.9% (inactive) and -0.499% (inactive). For the same compound, in test [19], the max response is 6.42% (inactive) and -0.882% (inactive) and 0.401% (inactive).
`O=C(O)c1ccccc1`: the Potency entry in test [1], in test [2], in test [3], in test [5], in test [6] and in test [7] was “inactive” in each case. The Potency result in test [8], in test [9], in test [10], in [11], in test [12] and in test [13] was “inactive” each time. Besides, the Potency entry in test [14], in [15], in test [16], in test [17] and in test [18] was “inactive” in each case. Moreover, the result in test [4] was inactive.
On to `O=C(O)CC(O)C(=O)O` (centres undefined), for which the Potency entry in test [1], in test [2], in [3], in [5], in [6] and in [7] was “inactive” in each case. Moreover, the Potency result in [8], in test [9], in [11], in test [12], in [13] and in test [14] was “inactive” throughout. Also, the Potency entry in test [15], in test [16], in test [17] and in [18] was “inactive” each time. Further, the call in test [4] was inactive. Besides, in [19], the max response is -23.9% (inactive) and -4.53% (inactive) and 7.17% (inactive).
Consider `Cc1cccc(C)c1`, for which the Potency result in [1], in [2], in test [3], in test [5], in test [6] and in [7] was “inactive” in each case. Moreover, the Potency result in [8], in test [9], in [10], in test [11], in test [12] and in test [13] was “inactive” in each case. Further, the Potency result in test [14], in test [16], in test [17] and in [18] was “inactive” throughout. Besides, the compound was called inactive in [4]. Also, the activity change, positive = activation in test [20] (at 92.4 µM (top of the series)) is -11.8% (inactive) and 5.13% (inactive). In addition, the max response in test [19] was -11.1% (inactive) and -3.52% (inactive) and 0.116% (inactive).
Take `CN(C)C(=O)Nc1ccc(Cl)c(Cl)c1`: the Potency entry in test [1], in [2], in [3], in test [5], in test [6] and in [7] was “inactive” in each case. In addition, the Potency result in test [8], in [9], in test [10], in test [11], in [12] and in test [13] was “inactive” in each case. Besides, the Potency result in test [14], in [16], in [17] and in [18] was “inactive” each time. In addition, the call in [4] was inactive. Moreover, the activity change, positive = activation in test [20] (at 42.5 µM (top of the series)) was -0.767% (inactive); in [20] (at 92.4 µM (top of the series)), -14.1% (inactive) and -8.37% (inactive). For the same compound, the max response in test [19] is -20.7% (inactive).
`CCOc1ccc(NC(C)=O)cc1`: the Potency result in test [1], in test [2], in test [3], in [5], in [6] and in test [8] was “inactive” throughout. The Potency entry in [9], in test [11], in [12], in test [13], in test [14] and in [15] was “inactive” throughout. Also, the Potency result in [16], in test [17] and in [18] was “inactive” throughout. Also, in test [4], the compound was classed as inactive. Moreover, the activity change, positive = activation in test [20] (at 42.5 µM (top of the series)) is 9.79% (inactive); in test [20] (at 92.4 µM (top of the series)), 9.07% (inactive) and -21.8% (inactive). Besides, the Potency entry in test [7] was “inactive and 24.5 µM (active)”; in test [19], 21.9 µM (active). Also, the max response in test [19] was 2.25% (inactive) and 1.74% (inactive).
For the compound `CCCC[P+](CCCC)(CCCC)CCCC`, the Potency entry in test [1], in test [2], in test [3], in [5], in test [6] and in [8] was “inactive” each time. Further, the Potency result in test [9], in test [12], in test [13], in [14], in test [15] and in [16] was “inactive” throughout. Besides, the Potency result in test [17] and in test [18] was “inactive” in each case. In addition, the compound was called inactive in [4]. Besides, the Potency in [7] is 19.4 µM (active) and 15.8 µM (active) and 3.89 µM (active); in test [11] it was 21.8 µM (active); in [19] it was 21.8 µM (active) and 17.7 µM (active) and 4.36 µM (active).
